Results filed as inconclusive are left out. Calls of active or inactive are those of the source. The calls were made as follows, unless noted: active = hit-call score of the fitted dose curve at least 0.9, where 1 is the maximum; inactive = score below 0.9.

A short description of test [1]: ACEA_ER_80hr: ACEA Biosciences xCELLigence Real-Time Cell Analysis on Estrogen Receptor Agonism for Proliferation (AID 2282667; active = hit-call score of the fitted dose curve at least 0.9, where 1 is the maximum). To be noted: T47D proliferation, impedance (xCELLigence), 80 h. In short, it runs like this: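 Real-time impedance growth kinetics of human T-47D breast cells read 80 h after dosing, gain-of-signal fitted relative to DMSO. Compounds: 1:4 serial series, top final concentration 100 uM, n = 2.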

Test [2] is described as follows: ATG_CRE_CIS: Attagene CIS-FACTORIAL HepG2 Assay for human cAMP Responsive Element (CRE) binding protein 3 (AID 2282926). Particulars: HepG2 CRE cis-reporter, Attagene multiplexed mRNA; actives raise or lower the signal. In short, it runs like this: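 Multiplexed transcription-unit reporters transfected into HepG2; 24 h dosing; RT-PCR/capillary electrophoresis fluorescence read-out; bidirectional fit vs DMSO.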

Test [3] addresses CCAAT/enhancer-binding protein beta (Homo sapiens) (UniProt P17676). The test is described as follows: ATG_C_EBP_CIS: Attagene CIS-FACTORIAL HepG2 Assay for human CCAAT/Enhancer Binding Protein (C/EBP) beta (AID 2282927). To be noted: HepG2 Attagene cis-factorial transcription factor reporter; actives raise or lower the signal. The procedure, abridged: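 Endogenous C/EBPb-driven reporter transcripts measured in transfected human HepG2 cells at 24 h via RT-PCR and capillary electrophoresis of labelled fragments. Activity fitted in both directions relative to DMSO baseline.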

Test [4] is described as follows: ATG_CMV_CIS: Attagene CIS-FACTORIAL HepG2 Assay for human CMV (Internal Marker) (AID 2282928).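 Also: endpoint acts as a background internal control marker rather than a target.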 Particulars: HepG2 CMV promoter reporter, transcription factor profiling; actives raise or lower the signal. The procedure, abridged:
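After transient transfection of HepG2 with reporter transcription units driven by cis-regulatory promoters, cells receive test chemical for 24 h. Labeled reporter amplicons, digested with HpaI, are sized and quantified by capillary electrophoresis against DMSO.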

Test [5] in a line: ATG_DR4_LXR_CIS: Attagene CIS-FACTORIAL HepG2 Assay for human Liver X Receptor (LXR), DR4 submotif (AID 2282929). To be noted: HepG2 Attagene DR4 cis-reporter, mRNA transcription; actives raise or lower the signal. The procedure, abridged: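 Transiently transfected HepG2 liver cells; cis-regulated reporters; 24 h dosing. RT-PCR plus CE read-out of reporter mRNA. DMSO baseline, bidirectional curve fitting.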

Test [6] deals with Aryl hydrocarbon receptor (Homo sapiens) (UniProt P35869). The test is described as follows: ATG_Ahr_CIS: Attagene CIS-FACTORIAL HepG2 Assay for human Aryl Hydrocarbon Receptor (Ahr) (AID 2282930). To be noted: HepG2 AhR cis-factorial reporter transcription; actives raise or lower the signal. The procedure, abridged: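 Reporter mRNA levels, quantified by RT-PCR and fluorescent capillary electrophoresis, reflect endogenous AhR transcriptional activity in HepG2 cells carrying transfected cis-promoter reporter constructs. Readout at 24 h post-dose; gain or loss fitted against DMSO baseline.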
Sequence of Aryl hydrocarbon receptor (Homo sapiens) (P35869 whole entry, looked up): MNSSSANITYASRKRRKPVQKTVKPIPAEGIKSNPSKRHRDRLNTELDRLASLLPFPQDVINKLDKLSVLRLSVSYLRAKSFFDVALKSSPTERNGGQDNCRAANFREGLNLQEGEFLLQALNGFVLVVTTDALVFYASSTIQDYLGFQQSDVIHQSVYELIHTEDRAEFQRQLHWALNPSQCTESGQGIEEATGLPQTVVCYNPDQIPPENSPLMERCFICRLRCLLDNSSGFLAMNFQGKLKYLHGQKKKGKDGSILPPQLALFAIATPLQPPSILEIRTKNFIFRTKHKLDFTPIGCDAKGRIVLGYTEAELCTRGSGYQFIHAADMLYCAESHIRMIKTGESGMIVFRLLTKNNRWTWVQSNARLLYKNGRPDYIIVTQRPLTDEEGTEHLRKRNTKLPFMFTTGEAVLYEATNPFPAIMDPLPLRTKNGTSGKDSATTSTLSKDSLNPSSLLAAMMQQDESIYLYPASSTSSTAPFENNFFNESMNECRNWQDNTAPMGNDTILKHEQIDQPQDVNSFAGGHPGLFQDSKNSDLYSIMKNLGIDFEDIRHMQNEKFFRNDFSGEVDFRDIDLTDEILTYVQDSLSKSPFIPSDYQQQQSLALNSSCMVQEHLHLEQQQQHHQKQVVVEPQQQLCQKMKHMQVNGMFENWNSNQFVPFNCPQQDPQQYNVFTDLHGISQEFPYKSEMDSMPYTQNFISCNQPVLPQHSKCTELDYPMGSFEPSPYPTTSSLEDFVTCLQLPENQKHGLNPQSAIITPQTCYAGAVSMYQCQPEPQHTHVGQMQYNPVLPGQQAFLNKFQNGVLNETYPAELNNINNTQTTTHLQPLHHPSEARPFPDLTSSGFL

Test [7] in a line: ATG_AP_1_CIS: Attagene CIS-FACTORIAL HepG2 Assay for human Activator Protein 1 (AP-1) (AID 2282931). Particulars: HepG2 Attagene cis-factorial AP-1 reporter mRNA; actives raise or lower the signal. In short, it runs like this:
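We transfected HepG2 cells transiently with a set of cis-regulated reporter transcription units, dosed them for 24 h, and quantified reporter mRNA via RT-PCR and capillary electrophoresis, scoring gain or loss of signal relative to DMSO.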

The nature of test [8]: ATG_AP_2_CIS: Attagene CIS-FACTORIAL HepG2 Assay for human Activator Protein 2 (AP-2) (AID 2282932). To be noted: HepG2 AP-2 cis-reporter, Attagene transcription factor profiling; actives raise or lower the signal. The procedure, abridged: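 Step one: transient transfection of HepG2 with reporter transcription units. Step two: 24 h chemical exposure. Step three: RNA extraction, RT-PCR, labelled fragment analysis by capillary electrophoresis; DMSO serves as baseline.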

Test [9] can be described thus: ATG_BRE_CIS: Attagene CIS-FACTORIAL HepG2 Assay for human Bone Morphogenetic Protein (BMP) Response Element (BRE) (AID 2282933). Particulars: HepG2 BMP response element reporter, Attagene transcription factor profiling; actives raise or lower the signal. In short, it runs like this:
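Fluorescence-labelled reporter cDNA fragments, separated by capillary electrophoresis, gave the signal for this component of a 52-readout multiplex. HepG2 cells were transfected, exposed to chemicals for 24 h, and compared with DMSO using bidirectional fitting.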

Test [10] concerns the target Retinoic acid receptor alpha (Homo sapiens) (UniProt P10276). The experiment in a line: ATG_DR5_RAR_CIS: Attagene CIS-FACTORIAL HepG2 Assay for human Retinoic Acid Receptor Alpha (RARE), DR5 submotif (AID 2282934). Particulars: HepG2 Attagene cis-factorial RARE DR5 reporter, mRNA; actives raise or lower the signal. In short, it runs like this: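 Reporter transcripts from a DR5-regulated unit, measured via RT-PCR plus capillary electrophoresis, reflect endogenous RAR activity in transiently transfected human HepG2 liver cells. Exposure lasted 24 h; gain or loss of signal scored against DMSO.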

In test [11] the target is Transcription factor E2F1 (Homo sapiens) (UniProt Q01094). The experiment in a line: ATG_E2F_CIS: Attagene CIS-FACTORIAL HepG2 Assay for human E2F Transcription Factor 1 (AID 2282935). Particulars: HepG2 Attagene cis-reporter, E2F reporter RNA transcripts; actives raise or lower the signal. The procedure, abridged: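 Total RNA from 24 h-treated, reporter-transfected HepG2 cells undergoes DNase I treatment, oligo(dT) reverse transcription, PCR and 6-FAM primer extension before capillary electrophoresis.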
Sequence of Transcription factor E2F1 (Homo sapiens) (Q01094 whole entry, looked up): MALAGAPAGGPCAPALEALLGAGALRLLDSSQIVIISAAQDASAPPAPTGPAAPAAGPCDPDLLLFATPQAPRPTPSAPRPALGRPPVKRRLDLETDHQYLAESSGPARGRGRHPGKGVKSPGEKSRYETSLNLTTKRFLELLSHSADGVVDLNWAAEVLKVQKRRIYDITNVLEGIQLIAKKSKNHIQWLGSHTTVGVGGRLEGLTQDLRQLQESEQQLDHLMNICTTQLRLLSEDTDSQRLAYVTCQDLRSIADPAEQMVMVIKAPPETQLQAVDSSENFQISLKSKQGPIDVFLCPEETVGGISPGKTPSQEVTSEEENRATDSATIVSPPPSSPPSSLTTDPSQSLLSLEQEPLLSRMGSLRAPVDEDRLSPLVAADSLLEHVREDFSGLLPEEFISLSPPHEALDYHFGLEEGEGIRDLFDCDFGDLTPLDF

Test [12] is described as follows: ATG_E_Box_CIS: Attagene CIS-FACTORIAL HepG2 Assay for human Enhancer Box (E-box) (AID 2282936). To be noted: HepG2 E-box cis-reporter transcription, actives raise or lower the signal. The procedure, abridged: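 DMSO served as negative control and baseline for bidirectional fitting. Human hepatoma HepG2 cells, transiently transfected with cis-reporter constructs, were dosed 24 h; reporter mRNA read by RT-PCR and capillary electrophoresis.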

Test [13] is described as follows: ATG_M_61_CIS: Attagene CIS-FACTORIAL HepG2 Assay for M61 Transcription Factor (Internal Marker) (AID 2282937). Particulars: HepG2 Attagene CIS-FACTORIAL M61 internal marker reporter; actives raise or lower the signal. The procedure, abridged: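 Multiplexed reporter mRNA assay, HepG2 human hepatoma cells, 24 h treatment. Signal: FAM-labelled, HpaI-digested RT-PCR fragments by CE. Fit: bidirectional, baseline DMSO.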

Test [14] is described as follows: ATG_EGR_CIS: Attagene CIS-FACTORIAL HepG2 Assay for human Early Growth Response 1 (EGR1) (AID 2282938). Particulars: HepG2 Attagene CIS-FACTORIAL EGR reporter mRNA; actives raise or lower the signal. In short, it runs like this:
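Multiplexed cis-reporter system in human hepatoma HepG2 cells, transiently transfected. Cells are dosed for 24 h; reporter transcripts are amplified, fluorescently tagged and sized by capillary electrophoresis, with DMSO as negative control.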

The nature of test [15]: ATG_M_19_CIS: Attagene CIS-FACTORIAL HepG2 Assay for M19 Transcription Factor (Internal Marker) (AID 2282939). Particulars: HepG2 Attagene CIS-FACTORIAL M19 internal marker reporter; actives raise or lower the signal. The procedure, abridged:
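HepG2, MRTU transient transfection, 24 h dosing. Total RNA → RT-PCR → 6-FAM primer extension → HpaI digest → CE fluorescence. Bidirectional curve fit, DMSO negative control.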

Test [16] in a line: ATG_ERE_CIS: Attagene CIS-FACTORIAL HepG2 Assay for Estrogen Response Element (ERE) (AID 2282940). To be noted: HepG2 ERE cis-reporter, Attagene RNA transcript; actives raise or lower the signal. The procedure, abridged: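 After a 24 h chemical treatment, RNA from reporter-transfected HepG2 cells is reverse-transcribed, PCR-amplified and fluorescently labelled. Fragments separated by capillary electrophoresis give reporter signal; DMSO serves as negative control.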

Test [17] in a line: ATG_Ets_CIS: Attagene CIS-FACTORIAL HepG2 Assay for human Erythroblast Transformation Specific (ETS) (AID 2282941). To be noted: HepG2 ETS cis-reporter transcription, actives raise or lower the signal. The procedure, abridged: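 Human HepG2 hepatoma cells were transiently transfected with promoter-driven reporter constructs and treated for 24 hours. Reporter transcripts were quantified by RT-PCR with fluorescent primer extension; bidirectional curve fitting used DMSO as reference.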

The target in test [18] is Hepatocyte nuclear factor 3-beta (Homo sapiens) (UniProt Q9Y261). The experiment in a line: ATG_FoxA2_CIS: Attagene CIS-FACTORIAL HepG2 Assay for human Forkhead box A2 (FOXA2) (AID 2282942). Particulars: HepG2 cis-reporter transcription factor activity, 24 h; actives raise or lower the signal. In short, it runs like this:
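Multiplexed cis-element reporter assay in transiently transfected HepG2. Twenty-four hours post-dosing, RNA was reverse-transcribed, amplified, FAM-labelled, HpaI-digested and separated by CE. Activity gain or loss relative to DMSO.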

Test [19] in a line: ATG_FoxO_CIS: Attagene CIS-FACTORIAL HepG2 Assay for human Forkhead box O (FoxO) (AID 2282943). Particulars: HepG2 Attagene cis-reporter, FoxO element, mRNA; actives raise or lower the signal. In short, it runs like this: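 Endogenous transcription factor activity read from multiplexed cis-promoter reporter transcripts in transiently transfected HepG2, 24 h after dosing. Reporter RNA measured via RT-PCR plus capillary electrophoresis of FAM-labeled products; gain or loss relative to DMSO.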

A short description of test [20]: ATG_GATA_CIS: Attagene CIS-FACTORIAL HepG2 Assay for human GATA Binding Protein (AID 2282944). Particulars: HepG2 GATA cis-element reporter, Attagene multiplex mRNA; actives raise or lower the signal. In short, it runs like this: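 Cells: HepG2, transiently transfected with cis-regulated reporter transcription units. Exposure: 24 h. Detection: RT-PCR plus capillary electrophoresis of FAM-labeled fragments. Analysis: bidirectional, DMSO as baseline.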

Sequence of CCAAT/enhancer-binding protein beta (Homo sapiens) (P17676 whole entry, looked up, the tested form may be a part): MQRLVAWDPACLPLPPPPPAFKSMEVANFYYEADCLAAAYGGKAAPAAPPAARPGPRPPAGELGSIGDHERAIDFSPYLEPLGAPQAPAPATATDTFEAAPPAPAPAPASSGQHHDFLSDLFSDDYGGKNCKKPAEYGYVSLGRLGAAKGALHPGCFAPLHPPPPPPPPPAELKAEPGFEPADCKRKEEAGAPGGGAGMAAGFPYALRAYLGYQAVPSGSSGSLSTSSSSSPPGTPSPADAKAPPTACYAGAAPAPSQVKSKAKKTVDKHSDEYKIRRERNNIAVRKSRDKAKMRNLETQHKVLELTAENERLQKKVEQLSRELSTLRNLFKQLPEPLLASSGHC
Sequence of Retinoic acid receptor alpha (Homo sapiens) (P10276 whole entry, looked up): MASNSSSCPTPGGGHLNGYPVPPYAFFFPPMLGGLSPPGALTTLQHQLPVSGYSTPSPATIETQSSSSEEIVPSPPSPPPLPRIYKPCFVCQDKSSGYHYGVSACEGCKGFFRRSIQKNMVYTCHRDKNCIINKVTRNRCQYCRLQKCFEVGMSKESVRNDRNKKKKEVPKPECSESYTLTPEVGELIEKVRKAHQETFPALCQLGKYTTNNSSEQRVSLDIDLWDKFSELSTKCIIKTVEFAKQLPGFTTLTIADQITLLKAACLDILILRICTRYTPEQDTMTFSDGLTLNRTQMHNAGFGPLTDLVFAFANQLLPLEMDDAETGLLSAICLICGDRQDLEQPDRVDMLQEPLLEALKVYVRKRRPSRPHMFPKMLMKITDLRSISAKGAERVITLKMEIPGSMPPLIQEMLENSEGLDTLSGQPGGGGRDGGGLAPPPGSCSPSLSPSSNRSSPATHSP
Sequence of Hepatocyte nuclear factor 3-beta (Homo sapiens) (Q9Y261 whole entry, looked up): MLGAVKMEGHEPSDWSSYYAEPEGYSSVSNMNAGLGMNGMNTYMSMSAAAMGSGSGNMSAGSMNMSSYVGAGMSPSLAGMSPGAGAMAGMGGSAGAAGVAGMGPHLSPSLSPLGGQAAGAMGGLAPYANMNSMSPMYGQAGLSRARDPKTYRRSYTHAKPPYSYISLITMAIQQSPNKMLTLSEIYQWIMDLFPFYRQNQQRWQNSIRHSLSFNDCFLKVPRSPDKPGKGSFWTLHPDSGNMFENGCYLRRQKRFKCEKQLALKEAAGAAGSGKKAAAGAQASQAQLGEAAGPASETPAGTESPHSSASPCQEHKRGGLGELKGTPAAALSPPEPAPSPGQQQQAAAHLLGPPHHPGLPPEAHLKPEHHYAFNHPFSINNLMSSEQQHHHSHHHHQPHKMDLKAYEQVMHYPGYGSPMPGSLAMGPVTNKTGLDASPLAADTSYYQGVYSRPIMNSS

Regarding `CCCCOC(=O)[C@H](C)O`, the compound was called inactive in test [1], in [2], in test [3], in [4], in [5] and in test [6]. Moreover, the outcome in test [7], in [8], in test [9], in test [10], in test [11] and in test [12] was inactive. Besides, the outcome in test [13], in test [14], in [15], in test [16], in [17] and in test [18] was inactive. In addition, the call in test [19] and in test [20] was inactive.

Consider `NS(=O)(=O)C(F)(F)C(F)(F)C(F)(F)C(F)(F)C(F)(F)C(F)(F)F`, for which the result in [1], in [2], in [3], in [4], in test [5] and in [6] was inactive. The call in test [7], in [8], in test [9], in test [10], in [11] and in [12] was inactive. For the same compound, the outcome in test [13], in test [14], in test [15], in test [17], in test [18] and in [19] was inactive. In test [20], the call was inactive. The AC50 (commonly the midpoint of the concentration-response curve, whichever way the signal moves) in test [16] is 41.4 µM (active).

As for `Cc1ccc(O)c(-n2nc3ccccc3n2)c1`, the compound was classed as inactive in test [1], in [2], in test [3], in [4], in test [5] and in test [7]. Moreover, the outcome in test [8], in test [9], in test [10], in test [11], in [12] and in test [13] was inactive. The result in test [14], in test [15], in test [17], in test [18], in test [19] and in test [20] was inactive. Also, the AC50 in test [6] was 7.41 µM (active); in test [16], 10.4 µM (active).

Regarding `CCOC(C=C(C)CCC=C(C)C)OCC`, the compound was called inactive in test [1], in [2], in test [3], in test [4], in [5] and in test [6]. The compound was classed as inactive in [7], in test [8], in test [9], in [10], in test [11] and in test [12]. Also, the result in test [13], in test [14], in [15], in [16], in test [17] and in [18] was inactive. Further, the call in test [19] and in test [20] was inactive.

The values above are taken from PubChem BioAssay (EPA / NIEHS).
